# Assay outcomes (PubChem BioAssay)
# HTT promoter inh: inhibits huntingtin promoter activity; 48,000 compounds, 0.93% hits; HEK293 HTT promoter firefly luciferase reporter, 24 h; AID 1508623; Potency, µM (titrated, usually from 57.5 µM), hits mostly inhibitors; note: nearly all actives have a fitted effect of over 50% in size
#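 HEK293 luciferase promoter-reporter cells (2,500/well) plated 24 h, then compounds added at up to 57.5 uM final for 24 h at 37 °C. Firefly luminescence by Dual-Glo, normalized to vehicle (0%) and zero RLU (-100%).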
# FH mod: Identification of activators of human fumarate hydratase by quantitative high-throughput screening; Fumarate hydratase, mitochondrial (Homo sapiens), P07954; FH coupled MDH/diaphorase resazurin fluorescence, 15 min; Potency, µM (doses to about 79.9 µM), actives largely listed as inhibitors; 54,000 compounds, 0.22% hits; note: the screen sought activators but most active calls are inhibition curves; nearly all actives have a fitted effect of over 45% in size
# DRV1 agonist: GPR32 (DRV1) agonism, beta-arrestin recruitment. O75388. CHO-K1 GPR32 beta-arrestin PathHunter luminescence, 90 min; zero percent set by DMSO-only wells. activation, % at 76.9 µM. 48,000 compounds, 2.5% hits;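 active = activation of at least 60% and not above a set upper limit, about 1 call in 100 departs from these limits; inconclusive = activation of 40% to 60%, or above that upper limit; inactive = activation under 40%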
#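 Step 1: seed CHO-K1 GPR32 beta-arrestin cells, 2,500/well, overnight at 37 °C. Step 2: add compounds, 90 min at 37 °C. Step 3: detection reagent, 1 h ambient, then luminescence.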
# NTMT1 inhibitor: inhibitors of human N-terminal methyltransferase NTMT1 | NTMT1 MTase-Glo SAH luminescence, purified enzyme | Potency, µM (titrated, usually from 114 µM), usual class: inhibitors | 59,000 compounds, 2.5% hits | AID 1645870; note: nearly all actives have a fitted effect of over 65% in size
# Target sequence (Q9BV86 whole entry, looked up): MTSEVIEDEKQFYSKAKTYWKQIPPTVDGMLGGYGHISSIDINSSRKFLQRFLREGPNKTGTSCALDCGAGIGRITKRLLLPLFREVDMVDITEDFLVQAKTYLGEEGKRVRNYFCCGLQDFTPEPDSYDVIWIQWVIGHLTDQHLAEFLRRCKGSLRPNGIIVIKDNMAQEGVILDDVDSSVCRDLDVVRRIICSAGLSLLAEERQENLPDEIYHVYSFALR
# HTT-AS act: HTT-AS promoter activation | HEK293 HTT-AS promoter firefly luciferase reporter, 24 h; response scale: percent change from vehicle, -100% = no light | Potency, µM (top dose mostly 57.5 µM), actives largely listed as activators | 48,000 compounds, 0.24% hits; note: nearly all actives have a fitted effect of over 55% in size
#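 HEK293 cells carrying firefly luciferase reporters were seeded at 2,500 per well in Opti-MEM and cultured for 24 h. They were then treated with compounds at up to 57.5 uM final for 24 h at 37 degrees C before Dual-Glo luminescence readout.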
# GALC G270D act: galactocerebrosidase G270D activity enhancement, cell-based | P54803 | 145M-Twi-hGALC-G270D cells (Twitcher mouse brain line with human GALC G270D), HMU-beta-Gal fluorescence, 48 h | Potency, µM (series often up to 57.5 µM), hits mostly activators | 45,000 compounds, 0.1% hits; note: nearly all actives have a fitted effect of over 65% in size
#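 Brain-derived Twitcher mouse 145M-Twi cells stably expressing human GALC-G270D or wild-type GALC, treated live, then residual GALC activity read by fluorescence of HMU-b-Gal substrate (0.1 mM final) in citrate-phosphate buffer pH 5.2 with sodium taurocholate. Signal increase indicates enhancement.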
# DYRK1A inh-1: inhibitors of human DYRK1A kinase | shares compounds with NTMT1 inhibitor | recombinant DYRK1A, Kinase-Glo ATP depletion luminescence | Potency, µM (titrated, usually from 76.9 µM), most hits filed as inhibitors | 100 compounds, 80% hits
# CLK4 inh-1: confirmation of human CLK4 kinase inhibitors, SAR round 2. shares compounds with NTMT1 inhibitor. 90 compounds, 90% hits. Potency, µM (series often up to 76.9 µM), most hits filed as inhibitors. AID 493204. recombinant Clk4, Kinase-Glo ATP luminescence, 4.5 h
# CLK4 inh-2: CLK4 kinase inhibition, SAR round 2 | shares compounds with NTMT1 inhibitor | Reaction Biology kinase assay, 10 uM ATP | Potency, µM, usual class: inhibitors | 65 compounds, 100% hits | AID 504421; calls by dose curve
# DYRK1A inh-2: blocks human DYRK1A kinase in radiometric assay; Reaction Biology kinase assay, 10 uM ATP; 65 compounds, 90% hits; shares compounds with NTMT1 inhibitor; AID 504424; Potency, µM, hits mostly inhibitors;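 active = compounds that showed inhibition of Dyrk1a and received a fitted potency; inactive = compounds that showed no inhibition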
# CLK2 RBC: inhibitors of human CLK2 kinase; Reaction Biology kinase assay, 10 uM ATP; AID 504427; Potency, µM, actives largely listed as inhibitors; shares compounds with NTMT1 inhibitor; 65 compounds, 90% hits;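 active = compound that inhibits Clk2 kinase in the dose series, with an IC50 potency reported; inactive = no inhibition seen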
# Target sequence (P49760 whole entry, looked up): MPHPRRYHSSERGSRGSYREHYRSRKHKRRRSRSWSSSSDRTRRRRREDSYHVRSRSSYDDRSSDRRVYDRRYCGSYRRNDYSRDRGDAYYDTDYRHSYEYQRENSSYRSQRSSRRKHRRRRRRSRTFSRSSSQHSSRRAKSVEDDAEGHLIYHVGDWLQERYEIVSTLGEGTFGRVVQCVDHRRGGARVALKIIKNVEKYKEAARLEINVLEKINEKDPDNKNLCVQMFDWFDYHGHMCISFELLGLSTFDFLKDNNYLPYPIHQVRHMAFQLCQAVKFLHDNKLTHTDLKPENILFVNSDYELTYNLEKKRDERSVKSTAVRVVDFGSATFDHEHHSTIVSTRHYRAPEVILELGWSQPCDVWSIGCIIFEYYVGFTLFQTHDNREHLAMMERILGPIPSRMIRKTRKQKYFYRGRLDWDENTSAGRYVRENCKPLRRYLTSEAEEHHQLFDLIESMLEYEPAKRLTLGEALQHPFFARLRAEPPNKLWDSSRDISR
# CLK3 RBC: inhibitors of human CLK3 kinase. shares compounds with NTMT1 inhibitor. recombinant CLK3 kinase assay, 10 uM ATP. Potency, µM, usual class: inhibitors. 65 compounds, 40% hits. AID 504428;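 active = compounds that inhibited Clk3 enough in the ten-dose series to give a half-maximal potency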
# DYRK1B inh: blocks human DYRK1B kinase activity. shares compounds with NTMT1 inhibitor. Recombinant Dyrk1b kinase assay, 10 uM ATP. Potency, µM, usual class: inhibitors. 65 compounds, 80% hits. AID 504429;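 active = compounds whose dose response shows an inhibitor phenotype against the kinase Dyrk1b; inactive = compounds showing no inhibitor phenotype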
# CLK1 RBC: blocks human CLK1 kinase activity. Potency, µM, usual class: inhibitors. shares compounds with NTMT1 inhibitor. recombinant Clk1 kinase assay, 10 uM ATP. 65 compounds, 90% hits;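 active = compounds that block the splicing kinase Clk1 enough to give a fitted half-inhibition concentration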
# Sfp PPTase inh: inhibits purified B. subtilis Sfp PPTase | shares compounds with NTMT1 inhibitor | purified Sfp PPTase enzyme activity, qHTS | Potency, µM (highest dose often 114 µM), most hits filed as inhibitors | 230 compounds, 78% hits
# Sfp inh gel: confirmation of Bacillus subtilis Sfp PPTase inhibitors; Potency, µM (highest dose often 250 µM), usual class: inhibitors; 45 compounds, 90% hits; shares compounds with NTMT1 inhibitor; purified Sfp PPTase, gel-based product detection
# Sfp inh SAR2: inhibits B. subtilis Sfp PPTase in second SAR round; 230 compounds, 87% hits; shares compounds with NTMT1 inhibitor; purified Sfp enzyme, PPTase activity, qHTS; Potency, µM (titrated, usually from 57.1 µM), actives largely listed as inhibitors
# hGST A1-1 inh: hGST A1-1 enzyme inhibition, Sfp SAR counter-screen; hGST A1-1 enzyme activity counter-screen, qHTS; 55 tested, under 10 active; Potency, µM (highest dose often 114 µM), actives largely listed as inhibitors; shares compounds with NTMT1 inhibitor
# HSD17B4 inh: inhibits human HSD17B4, off-target for HPGD inhibitors. 230 compounds, 10% hits. purified HSD17B4, estradiol/NAD+, NADH fluorescence. shares compounds with NTMT1 inhibitor. Potency, µM (top dose mostly 57.1 µM), most hits filed as inhibitors
# ALDH1A1 inh: inhibits human ALDH1A1, off-target for HPGD inhibitors | shares compounds with NTMT1 inhibitor | recombinant ALDH1A1, NADH fluorescence, propionaldehyde/NAD+ | Potency, µM (titrated, usually from 57.1 µM), usual class: inhibitors | 230 compounds, 93% hits | AID 743195
# NNMT counter: counter-screen for NTMT1 inhibitors: human NNMT inhibition; NNMT MTase-Glo luminescence, SAH detection; shares compounds with NTMT1 inhibitor; 120 compounds, 10% hits; Potency, µM (series often up to 57.1 µM), actives largely listed as inhibitors; AID 1645878
# A number is an active result; 0 = inactive; ? = inconclusive; - = not tested or not shown; ! = not confirmed by another sample. Only some compounds are listed: those with a hit (about 4.7% of all), similar ones and a draw of the others. Unless noted, calls come from the whole dose curve; as a rule, active = well fitted curve in the direction sought with a large enough effect; inconclusive = small, poorly fitted or top-dose-only effect, or another doubt; inactive = no such curve, though single readings can be large; an effect the other way counts as inactive or inconclusive.
SMILES,HTT promoter inh,FH mod,DRV1 agonist,NTMT1 inhibitor,HTT-AS act,GALC G270D act,others
CN(CC(=O)O)c1ncnc2ccc(-c3ccc4c(c3)OCO4)cc12,-,-,-,0,-,-,CLK4 inh-1=2.3µM
Cc1nc(CSc2ncnc3ccc(-c4ccc5c(c4)OCO5)cc23)cs1,-,-,-,?,-,-,DYRK1A inh-1=2.6µM
CC1=C(C(=O)Nc2nnc(-c3ccccc3)s2)C(c2nn(C)cc2Cl)N=C(Nc2nc3ccccc3o2)N1 (stereo not given),-,-,-,0,-,-,
CCc1ccc(Nc2ncnc3sc4c(c23)CCCC4)cc1,0,0,0,0,0,0,
CONC(=O)Nc1ccc(-c2sc3c(c2CN(C)Cc2ccccc2)c(=O)n(-c2ccccc2)c(=O)n3Cc2c(F)cccc2F)cc1,-,-,-,0,-,-,
Cc1nc(CN(C)c2ncnc3ccc(-c4ccc5c(c4)OCO5)cc23)cs1,-,0,-,7.9µM,-,-,DYRK1A inh-1=0.041µM
Cc1nc(C)c(-c2ccc3ncnc(NCCc4cnc[nH]4)c3c2)s1,-,-,-,?,-,-,DYRK1A inh-1=26µM
CCOC(=O)c1ccc(-c2ccc3ncnc(NCCc4cnc[nH]4)c3c2)o1,-,-,-,?,-,-,DYRK1A inh-1=1.6µM
Cc1nc(CN(C)c2ncnc3ccc(-c4ccc5[nH]ncc5c4)cc23)cs1,-,-,-,-,-,-,Sfp PPTase inh=0;Sfp inh gel=0;Sfp inh SAR2=0;hGST A1-1 inh=?;HSD17B4 inh=22µM;ALDH1A1 inh=15µM
CN(CC1CCCCO1)c1ncnc2ccc(-c3ccc4c(c3)OCO4)cc12 (stereo not given),-,-,-,-,-,-,CLK4 inh-1=0.073µM
Cc1csc(CNc2ncnc3ccc(-c4ccc(C(=O)O)o4)cc23)n1,-,-,-,0,-,-,CLK4 inh-1=0.37µM;CLK4 inh-2=1;DYRK1A inh-2=46µM;CLK2 RBC=9.5µM;CLK3 RBC=0;DYRK1B inh=13µM;CLK1 RBC=16µM
CCNC(=O)c1ccc(-c2ccc3ncnc(NCc4nccs4)c3c2)o1,-,-,-,?,-,-,CLK4 inh-1=0.52µM;CLK4 inh-2=0.88;DYRK1A inh-2=5.1µM;CLK2 RBC=19µM;CLK3 RBC=0;DYRK1B inh=5µM;CLK1 RBC=7µM
C/C(=C\CCC(C)C1=CCC2(C)OC3=C(CC12)C(=O)C(O)CC3)CO (stereo not given),-,0,-,0,-,-,
CCCCCCCCCCCCCCCCOCCCOP(=O)(O)COC(CO)Cn1ccc(N)nc1=O (stereo not given),-,0,-,?,-,-,
Fc1cc(-c2cccc3ncc(-c4cnn(C5CCNCC5)c4)nc23)cc(F)c1CN1CCOCC1,0,0,-,18µM!,0,-,NNMT counter=0
CSc1ccc(CNC(=O)Cn2ccc3cc(S(=O)(=O)N4CCCC4)ccc32)cc1,?,0,0,0,0,0,
C=C1CC23CC1CCC2C12OC(=O)C(C)(C(O)CC1O)C2C3C(=O)O (stereo not given),-,0,-,0,-,-,
O=C(NCCN1CCCC1)c1cc(-c2ccc(CN3CCOCC3)cc2)nc2ccc(F)cc12,-,0,-,0,-,-,NNMT counter=0
OC[C@H]1O[C@@H](Oc2ccc(O)c3cccc(O)c23)[C@H](O)[C@@H](O)[C@@H]1O,-,0,-,?,-,-,
N#Cc1ccc(NC(=O)Nc2nnc(-c3ccncc3)s2)cc1,-,-,-,0,-,-,
Cc1ccc(CNc2ncnc3ccc(-c4ccc(C(=O)O)o4)cc23)o1,-,-,-,-,-,-,CLK4 inh-1=0.073µM;CLK4 inh-2=0.1;DYRK1A inh-2=17µM;CLK2 RBC=1.4µM;CLK3 RBC=0;DYRK1B inh=4.9µM;CLK1 RBC=1.6µM
NC(=O)c1ccc(F)c2c1C[C@@H](N(C1CCC1)C1CCC1)CO2,-,0,-,0,-,-,
Cc1ccc(CNc2ncnc3ccc(-c4ccc([C@@H](C)O)o4)cc23)o1,-,-,-,?,-,-,CLK4 inh-1=0.18µM
Cc1cc(C)c(S(=O)(=O)Nc2cc(-c3cn4ccccc4n3)ccc2C)cc1C,?,0,0,0,0,0,
O=Nc1c2[nH]c3ccccc3nc-2c2ccccc12,-,0,-,0,-,-,
